Measurements taken from the supplement of paper PMC10849652.
Targets with a hit are over-represented here; the source holds about 8,800 in all. About 0.5% of all pairs of compound and target were hits.

What was measured:
Assay in all cases: log2 fold change, soluble protein after heating vs DMSO (PISA); higher = thermal stabilisation; K562 lysate, 10 uM; active = over 0.2 and 3.5 SD of the protein, either way, in both replicates (recomputed)
[1] = compound: Cc1cn(-c2cc(NC(=O)c3ccc(C)c(Nc4nccc(-c5cccnc5)n4)c3)cc(C(F)(F)F)c2)cn1 [nilotinib]
In short: (§1)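 The values are log-two fold changes in thermal stability compared with solvent controls and come from duplicates. They were obtained by TMTpro 16plex LC-MS/MS, with channel sums equalised, on the supernatant after 21,000xg for 90 min. That supernatant came from crude K562 extract at 1 mg/mL protein treated with 10 μM compound for 30 min, heated for 3 min across 48°C-58°C, pooled and brought to 0.5% NP-40 at 4°C.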

[2] = compound: Cc1nc(Nc2n[nH]c3c2CN(C(=O)N[C@H](CN(C)C)c2ccccc2)C3(C)C)c2sccc2n1
In short: as §1

[3] = compound: Cc1nc(Nc2ncc(C(=O)Nc3c(C)cccc3Cl)s2)cc(N2CCN(CCO)CC2)n1 [dasatinib]
In short: as §1

[4] = compound: Cc1ncc(-c2ccnc(Nc3ccc(S(C)(=O)=O)cc3)n2)n1C(C)C
In short: as §1

[5] = compound: Cn1cc(-c2ccc3c(c2)CCN3C(=O)Cc2cccc(C(F)(F)F)c2)c2c(N)ncnc21
In short: as §1

[6] = compound: Cn1cc(CNCC2CCN(c3ncc(C(=O)NO)cn3)CC2)c2ccccc21 [quisinostat]
In short: as §1

[7] = compound: Cn1cncc1[C@@](N)(c1ccc(Cl)cc1)c1ccc2c(c1)c(-c1cccc(Cl)c1)cc(=O)n2C [tipifarnib]
In short: as §1

[8] = compound: NC(=O)Nc1cc(-c2cccc(F)c2)sc1C(=O)N[C@H]1CCCNC1
In short: as §1

[9] = compound: NC(=O)c1cnc(N[C@@H]2CCCC[C@@H]2N)nc1Nc1cccc(-n2nccn2)c1
In short: as §1

[10] = compound: NC1(c2ccc(-c3nc4ccn5c(=O)[nH]nc5c4cc3-c3ccccc3)cc2)CCC1
In short: as §1

[11] = compound: NCC(=O)Nc1ccc(-n2nc(C(F)(F)F)cc2-c2ccc3c(ccc4ccccc43)c2)cc1
In short: as §1

[12] = compound: O=C(CCCCCCC(=O)Nc1ccccc1)NO [vorinostat]
In short: as §1

[13] = compound: O=C(O)c1ccc2c(c1)nc(Nc1cccc(Cl)c1)c1ccncc12 [silmitasertib]
In short: as §1

[14] = compound: O=C1NC(=O)C(c2cnc3ccccn23)=C1c1cn2c3c(cc(F)cc13)CN(C(=O)N1CCCCC1)CC2
In short: as §1

[15] = compound: c1cn2cc(-c3ccc4cn[nH]c4c3)nc(Nc3ccc(N4CCOCC4)cc3)c2n1 [entospletinib]
In short: as §1

Measured: log2 fold change

MRPL35 (UniProt Q9NZE8)
inactive: [1] 0.05 | [2] -0.027 | [3] 0.062 | [4] 0.049 | [5] -0.028 | [6] 0.004 | [7] -0.037 | [8] -0.034 | [9] -0.007 | [10] 0.056 | [11] -0.229 | [12] -0.159 | [13] 0.04 | [14] 0.013

MMS19 isoform 8 (UniProt Q96T76)
active: [12] -0.372
inactive: [1] -0.014 | [2] 0.019 | [3] -0.043 | [4] 0.018 | [5] -0.011 | [6] -0.056 | [7] -0.002 | [8] 0.053 | [9] 0.014 | [10] 0.004 | [11] 0.057 | [13] 0.054 | [14] 0.029 | [15] 0.024

MITD1 (UniProt Q8WV92)
active: [12] 0.255
inactive: [1] -0.022 | [2] 0.089 | [3] 0.011 | [4] -0.09 | [5] 0.027 | [6] 0.027 | [7] 0.022 | [8] 0.03 | [9] 0.07 | [10] -0.047 | [11] 0.01 | [13] -0.051 | [14] -0.079 | [15] -0.024

MMS22L (UniProt Q6ZRQ5)
active: [12] -0.508
inactive: [1] 0.033 | [2] 0 | [3] 0.026 | [4] -0.015 | [5] -0.007 | [6] -0.086 | [7] -0.013 | [8] 0.041 | [9] -0.03 | [10] -0.06 | [11] 0.022 | [13] 0.016 | [14] 0.138 | [15] 0.069

MORF4L1 isoform 2 (UniProt Q9UBU8)
inactive: [1] 0.037 | [2] 0.069 | [3] -0.013 | [4] -0.009 | [5] 0 | [6] 0 | [7] -0.009 | [8] -0.007 | [9] -0.008 | [10] -0.018 | [11] 0.013 | [12] 0.058 | [13] -0.002 | [14] 0.015 | [15] 0.018

MICU2 (UniProt Q8IYU8)
Sequence of UniProt Q8IYU8 (Q8IYU8 whole entry, looked up): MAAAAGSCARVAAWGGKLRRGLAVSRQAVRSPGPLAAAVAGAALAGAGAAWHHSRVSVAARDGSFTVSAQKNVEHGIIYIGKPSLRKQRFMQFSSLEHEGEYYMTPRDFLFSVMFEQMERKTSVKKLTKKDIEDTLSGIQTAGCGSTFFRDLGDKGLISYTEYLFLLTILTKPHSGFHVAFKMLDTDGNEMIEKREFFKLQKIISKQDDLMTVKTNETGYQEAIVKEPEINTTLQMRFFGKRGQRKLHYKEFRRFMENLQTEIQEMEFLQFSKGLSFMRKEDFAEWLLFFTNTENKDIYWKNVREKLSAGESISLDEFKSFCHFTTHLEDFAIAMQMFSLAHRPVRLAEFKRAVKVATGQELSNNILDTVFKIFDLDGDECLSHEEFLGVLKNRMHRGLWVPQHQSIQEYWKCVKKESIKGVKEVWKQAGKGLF
inactive: [1] -0.052 | [2] 0.02 | [3] -0.026 | [4] 0.048 | [5] -0.015 | [6] -0.03 | [7] -0.043 | [8] 0.07 | [9] 0.105 | [10] -0.009 | [11] 0.012 | [12] -0.179 | [13] 0.031 | [14] -0.009 | [15] -0.089

MAPKAPK3 (UniProt Q16644)
inactive: [1] -0.024 | [2] 0.077 | [3] 0.023 | [4] -0.058 | [5] 0.016 | [6] 0.01 | [7] 0.017 | [8] 0.021 | [9] 0.013 | [10] 0.009 | [11] -0.063 | [13] -0.001 | [14] 0.162 | [15] -0.049
active: [12] -0.43

MAPKAPK5 (UniProt Q8IW41)
Sequence of UniProt Q8IW41 (Q8IW41 whole entry, looked up): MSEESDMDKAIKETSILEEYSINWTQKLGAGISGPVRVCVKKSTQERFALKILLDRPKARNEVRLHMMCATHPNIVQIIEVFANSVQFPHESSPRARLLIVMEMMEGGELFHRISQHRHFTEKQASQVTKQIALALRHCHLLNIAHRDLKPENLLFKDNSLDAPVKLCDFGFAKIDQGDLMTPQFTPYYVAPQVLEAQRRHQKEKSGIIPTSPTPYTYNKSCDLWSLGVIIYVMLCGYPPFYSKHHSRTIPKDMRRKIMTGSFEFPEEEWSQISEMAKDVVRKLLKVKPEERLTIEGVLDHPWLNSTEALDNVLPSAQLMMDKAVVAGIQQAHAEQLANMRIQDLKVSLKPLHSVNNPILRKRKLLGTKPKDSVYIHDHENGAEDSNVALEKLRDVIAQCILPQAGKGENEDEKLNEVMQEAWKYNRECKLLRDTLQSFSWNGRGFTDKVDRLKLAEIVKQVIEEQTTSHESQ
inactive: [1] -0.003 | [2] 0.056 | [3] 0.011 | [4] 0.064 | [5] 0.024 | [6] -0.222 | [7] -0.065 | [9] -0.006 | [10] -0.006 | [11] -0.012 | [12] 0.07 | [13] 0.002 | [14] 0.052 | [15] 0.028
active: [8] 0.519

LTN1 isoform 3 (UniProt O94822)
active: [12] -0.58
inactive: [1] 0.006 | [2] -0.007 | [3] -0.086 | [4] -0.009 | [5] 0.014 | [6] -0.023 | [7] -0.002 | [8] 0.044 | [9] -0.016 | [10] -0.027 | [11] 0.057 | [13] 0.04 | [14] 0.028 | [15] 0.034

KPNA4 (UniProt O00629)
inactive: [1] -0.013 | [2] 0.006 | [3] 0.063 | [4] 0.018 | [5] 0.003 | [6] -0.088 | [7] -0.033 | [8] -0.012 | [9] 0 | [10] -0.058 | [11] 0.006 | [12] 0.047 | [13] 0.024 | [14] 0.02 | [15] 0.021

KIF15 (UniProt Q9NS87)
Sequence of UniProt Q9NS87 (Q9NS87 whole entry, looked up): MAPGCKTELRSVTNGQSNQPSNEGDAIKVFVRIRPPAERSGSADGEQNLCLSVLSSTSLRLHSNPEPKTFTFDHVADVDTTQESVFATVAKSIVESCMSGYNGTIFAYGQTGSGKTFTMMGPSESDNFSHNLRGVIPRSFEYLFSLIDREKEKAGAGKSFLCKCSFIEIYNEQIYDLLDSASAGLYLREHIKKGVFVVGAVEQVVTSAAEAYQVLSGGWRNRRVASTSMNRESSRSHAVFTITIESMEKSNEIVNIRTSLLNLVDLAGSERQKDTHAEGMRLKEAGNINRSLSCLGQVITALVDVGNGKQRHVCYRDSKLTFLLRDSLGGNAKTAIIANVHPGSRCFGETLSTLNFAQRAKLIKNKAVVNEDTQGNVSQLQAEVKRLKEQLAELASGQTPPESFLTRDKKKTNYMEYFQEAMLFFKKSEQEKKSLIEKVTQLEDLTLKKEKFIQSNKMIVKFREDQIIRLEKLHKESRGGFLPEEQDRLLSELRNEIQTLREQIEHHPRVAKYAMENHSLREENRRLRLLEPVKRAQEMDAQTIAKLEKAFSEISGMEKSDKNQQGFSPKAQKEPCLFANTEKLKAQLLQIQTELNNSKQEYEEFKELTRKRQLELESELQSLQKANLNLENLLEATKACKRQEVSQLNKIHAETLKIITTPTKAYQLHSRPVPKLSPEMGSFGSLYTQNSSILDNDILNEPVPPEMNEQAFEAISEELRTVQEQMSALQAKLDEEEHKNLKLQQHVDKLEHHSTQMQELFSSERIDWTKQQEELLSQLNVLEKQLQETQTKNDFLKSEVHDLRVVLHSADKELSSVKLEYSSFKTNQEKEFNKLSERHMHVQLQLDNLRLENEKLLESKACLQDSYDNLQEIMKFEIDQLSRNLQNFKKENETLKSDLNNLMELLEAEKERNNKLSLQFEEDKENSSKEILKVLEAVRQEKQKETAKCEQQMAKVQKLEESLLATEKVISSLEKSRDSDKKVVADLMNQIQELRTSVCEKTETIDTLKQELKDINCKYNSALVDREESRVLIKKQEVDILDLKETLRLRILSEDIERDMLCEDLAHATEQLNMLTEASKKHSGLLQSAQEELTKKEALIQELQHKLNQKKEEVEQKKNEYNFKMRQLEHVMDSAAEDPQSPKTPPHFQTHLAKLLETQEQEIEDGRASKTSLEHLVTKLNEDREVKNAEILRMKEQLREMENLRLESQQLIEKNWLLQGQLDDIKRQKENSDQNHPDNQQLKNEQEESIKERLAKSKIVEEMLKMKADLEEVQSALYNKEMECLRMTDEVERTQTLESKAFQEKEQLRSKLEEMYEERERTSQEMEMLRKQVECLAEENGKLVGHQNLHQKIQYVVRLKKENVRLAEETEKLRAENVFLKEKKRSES
inactive: [1] -0.038 | [2] -0.003 | [3] -0.03 | [4] 0.052 | [5] 0.044 | [6] -0.058 | [7] 0.008 | [8] 0.003 | [9] 0.011 | [10] 0 | [11] 0.017 | [12] -0.136 | [13] 0.02 | [14] 0.004 | [15] -0.024

MIPEP (UniProt Q99797)
active: [6] 0.45
inactive: [1] 0.002 | [2] 0.024 | [3] 0.005 | [4] -0.008 | [5] 0.031 | [7] 0.033 | [8] -0.016 | [9] 0.01 | [10] 0.054 | [11] 0.005 | [12] -0.043 | [13] 0.007 | [14] -0.021 | [15] -0.028

KIF4B (UniProt Q2VIQ3)
inactive: [1] -0.016 | [2] 0.034 | [3] -0.013 | [4] 0.049 | [5] 0.096 | [6] -0.08 | [7] -0.009 | [8] 0.037 | [9] 0.045 | [10] -0.078 | [11] -0.035 | [13] 0.027 | [14] -0.02 | [15] 0
active: [12] -0.506

METTL2A (UniProt Q96IZ6)
inactive: [1] -0.012 | [2] 0.022 | [3] 0.044 | [4] -0.014 | [5] 0.03 | [6] -0.042 | [7] 0.01 | [8] 0.057 | [9] -0.029 | [10] 0.005 | [11] 0.033 | [13] -0.005 | [14] 0.058 | [15] -0.003
active: [12] -0.28

MINDY1 isoform 3 (UniProt Q8N5J2)
active: [9] 0.548
inactive: [1] -0.03 | [2] 0.154 | [3] -0.086 | [4] 0.271 | [5] 0.159 | [6] -0.006 | [7] 0.022 | [8] -0.072 | [10] 0.038 | [11] -0.097 | [12] -0.186 | [13] 0.144 | [14] 0.166 | [15] -0.052

MAP2K3 isoform 3 (UniProt P46734)
active: [12] -0.577
inactive: [1] -0.001 | [2] -0.004 | [3] -0.021 | [4] 0.021 | [5] 0.059 | [6] -0.055 | [7] -0.093 | [8] 0.034 | [9] -0.03 | [10] 0.131 | [11] -0.033 | [13] 0.149 | [14] 0.025 | [15] 0.072

MED13L (UniProt Q71F56)
Sequence of UniProt Q71F56 (Q71F56 whole entry, looked up): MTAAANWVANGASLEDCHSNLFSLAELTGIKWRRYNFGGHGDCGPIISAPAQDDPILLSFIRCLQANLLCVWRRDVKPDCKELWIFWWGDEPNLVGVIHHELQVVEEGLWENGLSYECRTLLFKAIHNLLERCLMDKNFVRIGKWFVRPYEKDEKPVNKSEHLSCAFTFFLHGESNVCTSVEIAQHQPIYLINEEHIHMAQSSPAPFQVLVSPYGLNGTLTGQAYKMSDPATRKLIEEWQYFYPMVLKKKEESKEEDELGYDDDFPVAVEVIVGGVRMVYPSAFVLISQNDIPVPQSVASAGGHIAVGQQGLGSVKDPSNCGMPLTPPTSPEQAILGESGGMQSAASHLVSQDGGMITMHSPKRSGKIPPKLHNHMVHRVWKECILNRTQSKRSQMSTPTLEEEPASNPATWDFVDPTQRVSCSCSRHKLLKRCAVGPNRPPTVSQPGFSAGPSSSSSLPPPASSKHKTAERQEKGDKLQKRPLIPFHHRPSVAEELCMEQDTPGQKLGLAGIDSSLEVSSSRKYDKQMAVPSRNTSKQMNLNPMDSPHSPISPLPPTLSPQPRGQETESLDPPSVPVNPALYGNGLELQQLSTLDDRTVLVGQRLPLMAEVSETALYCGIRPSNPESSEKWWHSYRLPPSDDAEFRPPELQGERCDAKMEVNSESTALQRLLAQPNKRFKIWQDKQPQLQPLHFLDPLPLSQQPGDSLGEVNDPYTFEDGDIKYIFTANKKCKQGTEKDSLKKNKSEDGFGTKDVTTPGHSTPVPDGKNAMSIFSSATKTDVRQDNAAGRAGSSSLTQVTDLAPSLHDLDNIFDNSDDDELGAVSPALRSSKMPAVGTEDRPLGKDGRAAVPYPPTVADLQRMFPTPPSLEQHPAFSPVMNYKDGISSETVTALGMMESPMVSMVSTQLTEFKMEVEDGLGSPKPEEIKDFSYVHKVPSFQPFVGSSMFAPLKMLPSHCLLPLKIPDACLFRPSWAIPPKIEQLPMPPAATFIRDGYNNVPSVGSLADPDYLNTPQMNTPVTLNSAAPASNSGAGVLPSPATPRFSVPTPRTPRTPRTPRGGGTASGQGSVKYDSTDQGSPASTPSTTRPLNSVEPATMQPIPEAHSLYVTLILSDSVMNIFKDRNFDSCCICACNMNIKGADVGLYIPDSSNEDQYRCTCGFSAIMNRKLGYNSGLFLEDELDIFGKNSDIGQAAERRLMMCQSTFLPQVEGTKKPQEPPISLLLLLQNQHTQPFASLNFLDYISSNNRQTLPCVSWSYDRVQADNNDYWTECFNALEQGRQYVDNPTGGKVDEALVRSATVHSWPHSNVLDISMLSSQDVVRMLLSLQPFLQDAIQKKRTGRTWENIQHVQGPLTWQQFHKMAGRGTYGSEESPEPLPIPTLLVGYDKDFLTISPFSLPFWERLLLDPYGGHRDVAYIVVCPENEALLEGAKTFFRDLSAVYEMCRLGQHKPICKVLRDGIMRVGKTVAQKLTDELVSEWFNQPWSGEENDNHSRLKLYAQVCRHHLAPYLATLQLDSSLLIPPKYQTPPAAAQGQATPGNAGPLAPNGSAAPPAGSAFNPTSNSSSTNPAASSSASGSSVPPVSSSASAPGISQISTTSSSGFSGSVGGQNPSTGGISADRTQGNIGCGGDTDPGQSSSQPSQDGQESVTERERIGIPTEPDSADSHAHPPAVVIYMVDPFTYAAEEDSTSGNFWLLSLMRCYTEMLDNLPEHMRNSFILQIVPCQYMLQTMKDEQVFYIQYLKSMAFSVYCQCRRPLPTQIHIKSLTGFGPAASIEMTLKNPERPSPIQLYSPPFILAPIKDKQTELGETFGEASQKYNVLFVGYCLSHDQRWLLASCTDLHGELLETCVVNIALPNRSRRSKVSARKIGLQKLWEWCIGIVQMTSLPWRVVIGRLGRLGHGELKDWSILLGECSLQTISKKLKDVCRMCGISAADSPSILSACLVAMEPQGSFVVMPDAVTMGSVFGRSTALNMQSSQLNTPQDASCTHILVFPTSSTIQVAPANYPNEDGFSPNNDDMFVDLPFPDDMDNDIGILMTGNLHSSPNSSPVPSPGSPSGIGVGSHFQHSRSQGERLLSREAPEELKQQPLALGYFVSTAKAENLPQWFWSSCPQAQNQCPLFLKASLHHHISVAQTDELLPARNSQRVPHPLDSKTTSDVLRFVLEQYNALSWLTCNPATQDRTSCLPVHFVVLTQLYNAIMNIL
inactive: [1] 0.06 | [2] -0.056 | [3] 0.017 | [4] 0.032 | [5] 0.045 | [6] -0.055 | [7] -0.012 | [8] 0.069 | [9] 0.014 | [10] 0.015 | [11] -0.057 | [13] 0.017 | [14] 0.017 | [15] -0.052
active: [12] -0.253

LARP4B (UniProt Q92615)
inactive: [1] -0.05 | [2] 0.03 | [3] -0.053 | [4] -0.02 | [5] 0.012 | [6] -0.026 | [7] 0 | [8] 0.026 | [9] -0.001 | [10] 0.008 | [11] 0.019 | [13] 0.032 | [14] -0.028 | [15] -0.011
active: [12] -0.306

LYAR (UniProt Q9NX58)
Sequence of UniProt Q9NX58 (Q9NX58 whole entry, looked up): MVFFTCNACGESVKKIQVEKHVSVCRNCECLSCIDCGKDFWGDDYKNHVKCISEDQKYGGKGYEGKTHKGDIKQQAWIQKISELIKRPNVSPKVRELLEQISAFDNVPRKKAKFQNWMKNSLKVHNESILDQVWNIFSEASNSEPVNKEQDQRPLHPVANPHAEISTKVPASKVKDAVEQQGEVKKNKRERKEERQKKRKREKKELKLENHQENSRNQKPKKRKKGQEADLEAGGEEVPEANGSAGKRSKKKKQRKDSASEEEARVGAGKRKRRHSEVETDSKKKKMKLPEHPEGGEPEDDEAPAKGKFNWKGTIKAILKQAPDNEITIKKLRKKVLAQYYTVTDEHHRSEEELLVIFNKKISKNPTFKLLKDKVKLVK
inactive: [1] 0.01 | [2] -0.021 | [3] 0.002 | [4] 0.005 | [5] 0.014 | [6] 0.003 | [7] 0 | [8] -0.002 | [9] -0.016 | [10] -0.012 | [11] 0.011 | [12] 0.109 | [13] 0.005 | [14] 0.001 | [15] 0.014
